Results filed as inconclusive are left out. Where a call stands in place of a potency, no number is given. A number with no mark means an inactive call. The source made the active and inactive calls. Calls come from the whole dose curve.

Potency and activity change, negative = inhibition data for 40 compounds are collected here from PubChem BioAssay (Tox21).
Potency is the fitted concentration of half-maximal effect.

The test in a line: qHTS assay to identify small molecule antagonists of the sonic hedgehog signaling (Shh) pathway (AID 1259369). Note: nearly all actives have a fitted effect of over 45% in size. Conditions: NIH/3T3 Gli1-Luc reporter, Shh antagonist, luminescence 24 h; series mostly up to 92.4 µM. The text has this:
U.S. Tox21 Program National Center for Advancing Translational Sciences [NCATS] NIH Chemical Genomics Center [NCGC] U.S. Environmental Protection Agency [EPA] National Institutes of Environmental Health Sciences [NIEHS] National Toxicology Program [NTP] U.S. Food and Drug Administration [FDA] Tox21 Assay Overview: The sonic hedgehog (Shh) pathway is essential for normal embryonic development. Dysregulation of the Shh pathway can cause severe developmental defects in organs. Therefore chemicals that interfere with the pathway are potential developmental toxicants. A cell line designated 3T3Gli1-Luc (DMB/OARSA/CFSAN/FDA, Laurel, MD), a NIH/3T3 derived clone containing stably integrated Gli1-Luc reporter is used to detect chemical interference of the Shh pathway, by changes in the expression of the firefly Luc gene under the control of the Gli1 transcriptional response element. This cell line was used to screen Tox21 libraries for identifying and prioritizing the potential developmental toxicants that interfere Shh pathway. Conditioned medium-stimulated mode was used to screen for chemicals inhibiting Shh signaling.
Tox21 Assay Protocol Summary: 3T3 Gli1-Luc cells were dispensed at 2,000 per well in 5uL of culture medium into white solid bottom 1536-well plates (Greiner Bio-One, Monroe, NC) using a Multidrop Combi (Thermo Scientific, Waltham, MA) dispenser. The assay plates were incubated at 37 C and 5% CO2 for 4hr, and then 23nL of compounds dissolved in DMSO and positive control were transferred using a Pintool station (Wako, San Diego, CA). The compound transfer was followed by the addition of 1ul conditioned medium or assay buffer using two separate tips of Flying Reagent Dispenser (FRD, Aurora Discovery, San Diego, CA). The assay plates were incubated at 37C and 5% CO2 for 24hr. For luciferase read, 4uL of Amplite Luciferase reporter gene assay reagent (AAT Bioquest, Inc. Sunnyvale, CA) was added to each well of the assay plates using FRD and incubated at room temperature for 30min. The luminescence signal was measured using a ViewLux plate reader (Perkin Elmer, Shelton, CT).
In the case of `CCOC(=O)/C=C/C(=O)O`, the Potency entry is “inactive”.

For the compound `CC(=O)Oc1ccc2c(c1)CC[C@@H]1[C@@H]2CC[C@]2(C)[C@@H](O)CC[C@@H]12`, the Potency is 1.19 µM (active).

On to `CCC1(C)CC(=O)NC1=O` (stereo not given), for which the Potency entry is “inactive”.

In the case of `CC(C)(O)c1ccccc1CC[C@@H](SCC1(CC(=O)O)CC1)c1cccc(/C=C/c2ccc3ccc(Cl)cc3n2)c1`, the Potency entry was “inactive”.

Take `NC(=O)Cn1c(=O)cc(CCN2CCN(c3nccc4sccc34)CC2)c2ccc(F)cc21`: the Potency was 4.86 µM (active).

Consider `C[Si]1(C)O[Si](C)(C)O[Si](C)(C)O1`, for which the Potency result was “inactive”.

With `O=S1OCCO1`, the Potency entry was “inactive”.

For the compound `COC(=O)c1cc(S(N)(=O)=O)ccc1OC`, the Potency result was “inactive”.

Consider `CC(=O)OCC(=O)[C@H]1CC[C@H]2[C@@H]3CCC4=CC(=O)CC[C@]4(C)[C@H]3CC[C@]12C`, for which the Potency is 11.9 µM (active).

Turning to `O=C(/C=C/c1ccccc1)OCCCc1ccccc1`, the Potency result was “inactive”.

On to `CC(=O)OCC(=O)[C@@]12OC(C)(C)O[C@@H]1C[C@H]1[C@@H]3C[C@H](F)C4=CC(=O)C=C[C@]4(C)[C@@]3(F)[C@@H](O)C[C@@]12C`, for which the Potency result was “inactive”.

Regarding `CCCCCCCCCCCC(=O)[O][Sn]([CH2]CCC)([CH2]CCC)[O]C(=O)CCCCCCCCCCC`, the Potency result was “inactive”.

Regarding `CCCCCCOC(=O)C(C)C`, the Potency result is “inactive”.

For `C=CC(=O)NCOCC(C)C`, the Potency result was “inactive”.

For the compound `CCCCC1C(=O)N(c2ccccc2)N(c2ccc(O)cc2)C1=O` (stereo not given), the Potency is 7.5 µM (active).

For `CC1CC(O)CC(C)(C)C1` (stereo not given), the Potency result is “inactive”.

Consider `CC(=O)CC(c1ccc([N+](=O)[O-])cc1)c1c(O)c2ccccc2oc1=O` (stereo not given), for which the Potency result is “inactive”.

Consider `CC1=C(/C=C/C(C)=C\C=C\C(C)=C\C(=O)O)C(C)(C)CCC1`, for which the Potency result is “inactive”.

Turning to `CCCCOC(=O)CCS`, the Potency result is “inactive”.

As to `Cc1cnc(C)c(C)n1`, the Potency result is “inactive”.

`c1cc[c]([Bi]([c]2ccccc2)[c]2ccccc2)cc1`: the Potency is 13.7 µM (active).

For the compound `COc1cc2c(cc1OC)-c1cc(=Nc3c(C)cc(C)cc3C)n(C)c(=O)n1CC2`, the Potency was 0.596 µM (active).

For the compound `Oc1ccc(Nc2ccccc2)cc1`, the Potency entry is “inactive”.

`CCn1nc(C)c2c1C(=O)NCC(c1ccc(O)cc1)=N2`: the Potency was 0.0122 µM (active).

In the case of `NC(=O)Nc1ccc(Cl)cc1`, the Potency entry was “inactive”.

As for `CC(C)C(OC(=O)c1ccccc1)C(C)(C)COC(=O)c1ccccc1` (stereo not given), the Potency result is “inactive”.

With `Cc1cc(OI)c(C(C)C)cc1-c1cc(C(C)C)c(OI)cc1C`, the Potency result is “inactive”.

Turning to `CCC(C(=O)OCCN(CC)CC)c1ccccc1` (stereo not given), the Potency entry is “inactive”.

Turning to `CC(N)CN` (stereo not given), the Potency entry was “inactive”.

Take `CSc1ccc(Oc2ccc(S(N)(=O)=O)cc2CN(C)C)cc1C`: the Potency was 5.45 µM (active).

Regarding `CCOc1cc(N)c(Cl)cc1C(=O)NCC1CN(Cc2ccc(F)cc2)CCO1` (stereo not given), the Potency entry is “inactive”.

Regarding `CC(C)CCCCCCOC(=O)CCCCC(=O)OCCCCCCC(C)C`, the Potency entry is “inactive”.

For the compound `COC(=O)[C@@H]1CC2=CC(=O)CC[C@]2(C)[C@@]23O[C@@H]2C[C@@]2(C)[C@@H](CC[C@@]24CCC(=O)O4)[C@H]13`, the Potency result is “inactive”.

Take `CC1=NN(c2ccc(C(=O)O)cc2)C(=O)C1`: the Potency entry was “inactive”.

Consider `CC1CN(c2cc3c(cc2F)c(=O)c(C(=O)O)cn3-c2ccc(F)cc2F)CCN1` (stereo not given), for which the activity change, negative = inhibition was 30.3% [at 8.39 µM].

For `[O]=[Bi]`, the Potency is 1.67 µM (active).

On to `COC(=O)CC(=O)C(C)(C)C`, for which the Potency result was “inactive”.

Regarding `C[Si](NC1CCCCC1)(NC1CCCCC1)NC1CCCCC1`, the Potency entry is “inactive”.

As to `O=C(O)c1ccc(CO)o1`, the Potency result is “inactive”.

`CC(Cl)C(Cl)Cl` (stereo not given): the Potency entry was “inactive”.
